Results: PubChem BioAssay
Unmarked numbers belong to inactive results. A call without a number means that no potency is given here. For part of these data: Potency and affinity values are given separately. The source made the active and inactive calls. Unless noted, how the calls were made is not given here.

Key:
[1] = antimalarial activity against Dd2 strain (AID 2302;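 active means growth inhibition above 50% at the single 2 µM test dose, taken to imply half-maximal potency below 2 µM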); conditions: P. falciparum Dd2 in RBCs, LDH growth readout, 72 h; at 2 µM; active compounds read high
[2] = human hepatoma cell viability loss – ATP luminescence, cytotoxicity control for P. falciparum antimalarial project, primary screen (AID 2303;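 active means inhibition above 50%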); conditions: HepG2 viability, 24-48 h, at 10 µM, active compounds read high
[3] = molecular target: L-lactate dehydrogenase (Plasmodium falciparum (isolate CDC / Honduras)) (UniProt Q27743); assay: PfLDH activity inhibition – cell lysate, 3D7 strain, counter-screen for P. falciparum growth inhibition project (AID 2304); conditions: P. falciparum 3D7 crude extract, LDH APAD/NBT absorbance; at 2 µM; active compounds read high
L-lactate dehydrogenase (Plasmodium falciparum (isolate CDC / Honduras)), sequence (Q27743 whole entry, looked up): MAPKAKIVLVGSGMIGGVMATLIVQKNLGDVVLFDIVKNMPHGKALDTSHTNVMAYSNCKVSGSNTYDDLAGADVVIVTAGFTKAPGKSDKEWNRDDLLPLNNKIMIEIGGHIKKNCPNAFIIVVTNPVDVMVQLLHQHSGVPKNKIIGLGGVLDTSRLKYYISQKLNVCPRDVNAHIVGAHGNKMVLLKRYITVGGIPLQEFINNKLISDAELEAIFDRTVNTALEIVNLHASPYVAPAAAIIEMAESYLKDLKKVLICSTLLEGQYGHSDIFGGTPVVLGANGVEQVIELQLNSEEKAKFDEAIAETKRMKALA

[4] = inhibition of 3D7 malaria parasite growth – strain 3D7 (AID 2306); conditions: P. falciparum 3D7 erythrocytic growth, LDH absorbance, 72 h; at 2 µM; active compounds read high
[5] = molecular target: Calcium-dependent protein kinase 1 (Plasmodium falciparum (isolate 3D7)) (UniProt P62344); assay: PfCDPK1 kinase inhibitors, biochemical, TCAMS library (AID 1159585; cut-off not given, nearly all actives have IC50 up to about 0.98 µM;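 further: inhibitors leave more ATP so luminescence rises with inhibition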); conditions: recombinant PfCDPK1, Kinase-Glo ATP depletion luminescence
Calcium-dependent protein kinase 1 (Plasmodium falciparum (isolate 3D7)), sequence (P62344 whole entry, looked up): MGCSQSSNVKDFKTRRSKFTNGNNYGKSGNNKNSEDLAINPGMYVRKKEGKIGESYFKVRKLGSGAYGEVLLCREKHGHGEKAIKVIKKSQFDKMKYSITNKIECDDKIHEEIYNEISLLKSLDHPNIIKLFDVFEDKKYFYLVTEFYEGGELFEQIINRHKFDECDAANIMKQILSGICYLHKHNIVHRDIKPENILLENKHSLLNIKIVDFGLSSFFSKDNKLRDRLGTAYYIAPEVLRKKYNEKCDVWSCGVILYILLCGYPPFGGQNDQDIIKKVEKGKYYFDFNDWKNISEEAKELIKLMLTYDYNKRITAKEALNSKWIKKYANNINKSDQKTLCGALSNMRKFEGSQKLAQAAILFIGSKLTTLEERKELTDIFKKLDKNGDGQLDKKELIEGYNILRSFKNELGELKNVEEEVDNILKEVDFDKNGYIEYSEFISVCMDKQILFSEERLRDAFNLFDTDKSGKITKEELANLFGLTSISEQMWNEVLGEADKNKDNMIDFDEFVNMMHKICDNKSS

[6] = molecular target: Plasmodium falciparum protein kinase 6 (PK6, PF3D7_1337100) (UniProt Q8IDW1); assay: PfPK6 kinase inhibitors, biochemical, TCAMS library (AID 1159586); conditions: recombinant PfPK6, Kinase-Glo ATP depletion luminescence
Plasmodium falciparum protein kinase 6 (PK6, PF3D7_1337100), sequence (Q8IDW1 1-305): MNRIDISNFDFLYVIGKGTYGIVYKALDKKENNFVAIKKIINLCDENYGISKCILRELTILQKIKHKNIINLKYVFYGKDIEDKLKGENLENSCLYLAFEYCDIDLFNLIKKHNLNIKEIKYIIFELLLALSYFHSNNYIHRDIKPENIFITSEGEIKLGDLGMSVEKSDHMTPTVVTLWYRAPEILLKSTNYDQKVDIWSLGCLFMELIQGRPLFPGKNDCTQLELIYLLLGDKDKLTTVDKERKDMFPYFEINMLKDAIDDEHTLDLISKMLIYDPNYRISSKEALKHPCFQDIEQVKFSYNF

[7] = molecular target: Protein kinase 7 (PK7), Plasmodium falciparum 3D7 (PF3D7_0213400) (UniProt Q7YTF7); assay: inhibition of Plasmodium PK7 catalytic activity – biochemical, TCAMS antimalarial set, Kinase-Glo luminescence (AID 1159587); conditions: recombinant PfPK7, Kinase-Glo ATP depletion luminescence
Protein kinase 7 (PK7), Plasmodium falciparum 3D7 (PF3D7_0213400), sequence (Q7YTF7 1-343): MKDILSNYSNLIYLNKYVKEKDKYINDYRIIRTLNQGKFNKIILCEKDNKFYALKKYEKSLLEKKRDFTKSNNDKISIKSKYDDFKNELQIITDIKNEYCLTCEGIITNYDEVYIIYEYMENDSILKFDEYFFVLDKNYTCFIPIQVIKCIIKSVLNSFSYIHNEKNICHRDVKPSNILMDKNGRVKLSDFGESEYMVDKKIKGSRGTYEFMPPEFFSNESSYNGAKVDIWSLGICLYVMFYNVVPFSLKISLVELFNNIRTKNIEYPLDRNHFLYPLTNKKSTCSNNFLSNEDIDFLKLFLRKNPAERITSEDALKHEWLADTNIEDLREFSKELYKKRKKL

[8] = molecular target: Calcium-dependent protein kinase 4 (Plasmodium falciparum (isolate 3D7)) (UniProt Q8IBS5); assay: PfCDPK4 kinase inhibitors, biochemical, TCAMS library (AID 1159588; cut-off not given, nearly all actives have IC50 up to about 0.91 µM); conditions: recombinant PfCDPK4, Kinase-Glo ATP depletion luminescence
Calcium-dependent protein kinase 4 (Plasmodium falciparum (isolate 3D7)), sequence (Q8IBS5 whole entry, looked up): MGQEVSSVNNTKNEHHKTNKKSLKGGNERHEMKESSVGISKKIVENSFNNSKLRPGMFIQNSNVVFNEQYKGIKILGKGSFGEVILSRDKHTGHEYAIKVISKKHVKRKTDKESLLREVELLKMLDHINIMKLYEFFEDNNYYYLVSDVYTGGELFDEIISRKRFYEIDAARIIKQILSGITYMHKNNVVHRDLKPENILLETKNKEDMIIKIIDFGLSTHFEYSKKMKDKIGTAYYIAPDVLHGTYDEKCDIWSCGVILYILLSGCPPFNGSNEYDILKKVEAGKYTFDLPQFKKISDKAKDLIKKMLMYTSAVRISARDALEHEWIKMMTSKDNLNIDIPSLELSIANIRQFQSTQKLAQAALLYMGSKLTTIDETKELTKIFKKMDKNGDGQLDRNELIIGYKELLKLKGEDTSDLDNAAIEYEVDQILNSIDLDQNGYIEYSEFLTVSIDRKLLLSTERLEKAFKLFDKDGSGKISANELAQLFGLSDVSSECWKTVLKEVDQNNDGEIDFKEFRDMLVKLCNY

SMILES | growth inhibition [1] | inhibition [2] | inhibition [3] | growth inhibition [4] | outcome [5] | outcome [6] | outcome [7] | outcome [8]
FC(F)(F)c1ccc2nc(-c3ccc(-c4ccc(CN5CCN(c6cnccn6)CC5)cc4)s3)[nH]c2c1 | 99% (active) | 23% | -7% | 101% (active) | inactive | inactive | inactive | inactive
COc1ccc(NC(=O)[C@H](CC(C)C)Nc2cc(C)nc(NCCc3cccs3)n2)cc1 | 68% (active) | 5% | 4% | 100% (active) | inactive | inactive | inactive | inactive
CCCCCCOc1ccc(C(=O)NCCC2CCN(CCCCCNC(=O)C=Cc3ccc(Cl)c(Cl)c3)CC2)cc1 | 10% | 13% | 0% | 99% (active) | inactive | inactive | inactive | inactive
